According to PubChem BioAssay (NCI):
The panel holds about 83,000 compounds, 20% with a hit somewhere; the sample as a whole holds those more often.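 Percent growth is the endpoint: 0 to 100 indicates growth inhibition (40 means 60% inhibition), 0 means no net growth, and negative values indicate cell death.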 A number with no mark means an inactive call. Active and inactive are the calls of the source. Rule for the calls: active = growth percent below 10; inactive = the rest.

Columns and labels:
Assay in all cases: NCI-60 one-dose screen, 48 h (100 = growth as untreated, 0 = no growth, -100 = all killed)
Conditions in all cases: 10 µM unless noted
NCI-H23 lung = test system: NCI-H23 lung
NCI-H226 lung = test system: NCI-H226 lung
NCI-H322M lung = test system: NCI-H322M lung
HOP-62 NSCLC = test system: HOP-62 NSCLC
NCI-H460 lung = test system: NCI-H460 lung
A549/ATCC NSCLC = test system: A549/ATCC NSCLC
786-0 renal = test system: 786-0 renal
COLO 205 colon = test system: COLO 205 colon
DU-145 prostate = test system: DU-145 prostate
K-562 leukemia = test system: K-562 leukemia
MALME-3M melanoma = test system: MALME-3M melanoma
MDA-MB-231 breast = test system: MDA-MB-231 breast
RXF 393 renal = test system: RXF 393 renal
SF-268 CNS = test system: SF-268 CNS
SF-295 CNS = test system: SF-295 CNS
SF-539 CNS = test system: SF-539 CNS
UACC-257 melanoma = test system: UACC-257 melanoma
M14 melanoma = test system: M14 melanoma
NCI-H522 lung = test system: NCI-H522 lung
HOP-92 NSCLC = test system: HOP-92 NSCLC

Row | Structure (SMILES) | growth (NCI-H23 lung) | growth (NCI-H226 lung) | growth (NCI-H322M lung) | growth (HOP-62 NSCLC) | growth (NCI-H460 lung) | growth (A549/ATCC NSCLC) | growth (786-0 renal) | growth (COLO 205 colon) | growth (DU-145 prostate) | growth (K-562 leukemia) | growth (MALME-3M melanoma) | growth (MDA-MB-231 breast) | growth (RXF 393 renal) | growth (SF-268 CNS) | growth (SF-295 CNS) | growth (SF-539 CNS) | growth (UACC-257 melanoma) | growth (M14 melanoma) | growth (NCI-H522 lung) | growth (HOP-92 NSCLC)
1 | CC[N+](CC)=c1cc2oc3cc(N(C)C)ccc3nc-2cc1C | 8.14% (active) | 79% | -28.4% (active) | 18.3% | 36.4% | 36.5% | 70.4% | -9.82% (active) | 73.8% | 55.2% | -25.5% (active) | 8.42% (active) | 81.7% | 2.86% (active) | 17.7% | 22.2% | -28% (active) | 18.2% |  | 
2 | O=C(O)COc1ccc(-c2cssc2=S)cc1 | 102% | 99.1% | 104% | 104% | 113% | 97.6% | 101% | 109% | 120% | 115% | 97% | 110% | 107% | 105% | 97.3% | 96.3% | 94.5% | 105% | 85.6% | 
3 | COC1=C(OC)C(=O)C(CCCCCCCCCC[P+](c2ccccc2)(c2ccccc2)c2ccccc2)=C(C)C1=O | -8.24% (active) | -19.5% (active) |  | -19.5% (active) | -52.1% (active) | -4.09% (active) | -57.8% (active) | -93.3% (active) | 6.01% (active) | -48.9% (active) | -86.3% (active) | -39.6% (active) | -56.7% (active) | -61.6% (active) | -52.6% (active) | -25.1% (active) | -61.2% (active) |  | 2.62% (active) | -47.3% (active)
4 | Cc1ccc(S(=O)(=O)NC(=O)n2cc(-c3ccncc3)c(-c3ccc(Cl)c(O)c3)n2)cc1 | 108% | 98.6% | 111% | 116% | 111% | 99.6% | 95.4% | 113% | 132% | 98.9% | 65% | 89.8% | 114% | 117% | 109% | 92.1% | 99.4% | 51.2% | 91.3% | 
5 | CCCCCCCC/C=C/CCCCCCCC1=NC(C)(C)CN1C(C)(C)CO | 44.7% | 86.2% | 58.5% | 30.6% | -86.4% (active) | 30.8% | 60.3% | -86.3% (active) |  | -58.6% (active) | -12.9% (active) | 17.5% | 13.1% | 53.6% | 86.9% | 77.1% | -28.5% (active) | -84.7% (active) | 13% | 
6 | Cc1ccc2[nH]c(=O)c3c(c2c1)Oc1ncn2nc(-c4ccco4)nc2c1C3c1ccc(Cl)cc1 (stereo unspecified) | 93.3% | 92.4% | 96.1% | 92.1% | 99.9% | 96.7% |  | 109% | 98.5% | 93.2% | 96.3% | 89.4% | 93.2% | 91.8% | 95.9% | 89.8% | 95.5% | 100% |  | 78.5%
7 | C/C=C(\C)C(C(=O)NC1CCCCC1)N(C(=O)C1CCc2cc(F)ccc2O1)c1ccc(Cl)cc1 (stereo unspecified) | 103% | 93.7% | 110% | 93.6% | 104% | 96.2% | 101% | 106% | 108% | 99.7% | 109% | 103% | 109% | 97.2% | 97.5% | 98.2% | 98.8% | 103% | 92% | 
8 | CC(C)(C)n1cc(-c2ccnc(NCCCNS(=O)(=O)c3ccc(C(F)(F)F)cc3)c2)c(-c2cccc(O)c2)n1 | 37.8% | 42% | 35.1% | 54.8% | -48.5% (active) | 21.5% | -17.3% (active) | -59.1% (active) | 46.3% | 3% (active) | -18% (active) | 1.39% (active) | -3.46% (active) | 36.3% | 1.72% (active) | 19.8% | 17.2% | 1.32% (active) | -13.3% (active) | 
9 | O=C1/C(=C/c2ccccc2)CN(C(=O)CCN2CCC(=NO)CC2)C/C1=C\c1ccccc1 | 1.59% (active) | 104% | 34% | 49.9% | -32.2% (active) | 71.3% | -25.8% (active) | -46.8% (active) | 16.1% | 6.48% (active) | -13.2% (active) | -32.1% (active) | -71% (active) | 7.27% (active) | -10.5% (active) | -30.5% (active) | 11.3% | 0.212% (active) | -61.4% (active) | 
10 | Cc1nc2cncc(C#Cc3cncc(C(=O)Nc4ccc(CN5CCN(C)CC5)c(C(F)(F)F)c4)c3)c2nc1C | 7.45% (active) | -28.7% (active) | 8.94% (active) | -17.4% (active) | 13.9% | 31% | 29.6% | -12.3% (active) | 17.5% | 7.52% (active) | -38.8% (active) | -49.4% (active) | -26.2% (active) | 16.1% | 20.5% | -41.9% (active) | 14% | -24.8% (active) | 10.2% | 
